Source: PubChem BioAssay (Tox21)
A number with no mark means an inactive call. Results filed as inconclusive are left out. Where a call stands in place of a potency, no number is given. Activity calls are given as the source filed them. Unless noted, calls come from the whole dose curve.

Columns and labels:
[1] = Nuclear factor erythroid 2-related factor 2/antioxidant responsive element (Nrf2/ARE) small molecule agonists: qHTS cell viability counter screen in human keratinocytes (AID 1919968; active = well fitted curve in the direction sought with a large enough effect in the repeat runs; an effect the other way counts as inactive or inconclusive; note: nearly all actives have a fitted effect of over 55% in size; note: potency is the fitted concentration of half-maximal effect)
Summary of the method: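 Stably transfected HaCaT (KeratinoSens), 1,500/well. Test agents in DMSO were applied for 23 h, 37 C/5% CO2. CellTiter-Fluor was incubated 1 h before the fluorescence read.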

[2] = Nuclear factor erythroid 2-related factor 2/antioxidant responsive element (Nrf2/ARE) small molecule agonists: luciferase reporter gene qHTS assay in human keratinocytes (AID 1919969); note: nearly all actives have a fitted effect of over 35% in size; note: potency is the fitted concentration of half-maximal effect
[3] = molecular target: Gonadotropin-releasing hormone receptor (Homo sapiens) (UniProt P30968); test: Human gonadotropin-releasing hormone receptor (GnRHR) small molecule agonists, calcium flux assay in GnRHR-HEK293 cells (AID 1920063); note: nearly all actives have a fitted effect of over 35% in size
Gonadotropin-releasing hormone receptor (Homo sapiens), sequence (P30968 whole entry, looked up): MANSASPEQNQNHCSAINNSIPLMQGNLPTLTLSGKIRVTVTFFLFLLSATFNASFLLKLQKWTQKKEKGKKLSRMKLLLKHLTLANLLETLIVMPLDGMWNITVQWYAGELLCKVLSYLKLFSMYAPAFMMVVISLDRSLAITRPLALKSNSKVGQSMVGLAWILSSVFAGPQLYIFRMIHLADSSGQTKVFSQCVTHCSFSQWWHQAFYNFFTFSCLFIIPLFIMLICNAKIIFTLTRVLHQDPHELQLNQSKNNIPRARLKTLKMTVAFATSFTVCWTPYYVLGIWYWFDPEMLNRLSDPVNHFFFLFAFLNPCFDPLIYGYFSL
Summary of the method: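 Stable human GnRHR HEK293 line. 18 h plating, then calcium dye for 1 h at 37 C. Agonist-mode compound addition from DMSO stocks; fluorescence monitored 3 min.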

[4] = molecular target: KiSS-1 receptor (Homo sapiens) (UniProt Q969F8); test: Human kisspeptin (KISS1R) small molecule agonists, calcium flux assay in KISS1R-HEK293 cells (AID 1920064; active = well fitted curve in the direction sought with a large enough effect in the repeat runs; an effect the other way counts as inactive or inconclusive)
KiSS-1 receptor (Homo sapiens), sequence (Q969F8 whole entry, looked up): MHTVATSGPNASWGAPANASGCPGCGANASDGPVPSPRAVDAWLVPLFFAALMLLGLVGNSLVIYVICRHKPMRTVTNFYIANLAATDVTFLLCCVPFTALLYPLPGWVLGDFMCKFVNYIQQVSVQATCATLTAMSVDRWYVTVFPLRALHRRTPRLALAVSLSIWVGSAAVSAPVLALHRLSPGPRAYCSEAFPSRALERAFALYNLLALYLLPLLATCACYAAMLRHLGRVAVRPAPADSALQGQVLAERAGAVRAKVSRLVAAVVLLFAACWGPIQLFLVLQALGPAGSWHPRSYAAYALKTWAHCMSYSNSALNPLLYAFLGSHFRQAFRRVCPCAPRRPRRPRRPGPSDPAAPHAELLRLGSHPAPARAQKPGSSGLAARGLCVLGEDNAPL
Summary of the method: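 After overnight (18 h) culture at 37 C/5% CO2, human KISS1R-HEK293 cells received calcium dye for 1 h, then test compound; emission at 540 nm (excitation 480 nm) was tracked for 3 min.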

[5] = G protein-coupled receptor (GPCR) small molecule agonists, calcium flux assay: HEK293 wild type cell line counter screen (AID 1920065)
Summary of the method: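 Following 18 h incubation at 37 C/5% CO2, plates got calcium dye for 1 h; compounds, ATP or DMSO were then pinned in and fluorescence followed kinetically (480/540 nm).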

[6] = p53 small molecule agonists, cell-based qHTS assay with human liver microsomes (AID 1963577);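 note: p53 response element beta-lactamase reporter cells with liver microsomes plus NADPH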
Summary of the method: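 In this qHTS, p53 response-element beta-lactamase cells receive test compound together with a microsome/NADPH activating system (0.5 mg/mL final each) and are incubated 16 h at 37 C before LiveBLAzer fluorescence detection.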

[7] = p53 small molecule agonists, cell-based qHTS assay with human liver microsomes: qHTS cell viability counter screen (AID 1963579); note: nearly all actives have a fitted effect of over 45% in size; note: potency is the fitted concentration of half-maximal effect
Summary of the method: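 Metabolically activated exposure: compounds, human liver microsomes and NADPH (0.5 mg/mL final apiece) were added to p53RE-bla cells seeded 5 h earlier, left 16 h at 37 C, and then assessed for viability by CellTiter-Glo luminescence.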

[8] = p53 small molecule agonists, cell-based qHTS assay with rat liver microsomes: qHTS cell viability counter screen (AID 1963580); note: nearly all actives have a fitted effect of over 45% in size; note: potency is the fitted concentration of half-maximal effect
Summary of the method: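 Cytotoxicity counter screen: intracellular ATP read by CellTiter-Glo luminescence in the p53 reporter wells. HCT-116 p53RE-bla cells were treated for 16 h at 37 C alongside rat liver microsomes and NADPH, each 0.5 mg/mL final.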

[9] = p53 small molecule agonists, cell-based qHTS assay (AID 1963582; active = well fitted activation curve with a large enough effect in the signal ratio in the repeat runs, not every such curve was filed as active; the % refers to the signal ratio)
Summary of the method: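 Measured: fluorescence from cleaved LiveBLAzer substrate. System: p53RE-bla cells, 16 h compound treatment at 37 C, 2 h substrate step at room temperature.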

[10] = molecular target: 5-hydroxytryptamine receptor 2A (Homo sapiens) (UniProt P28223); test: 5-hydroxytryptamine receptor 2A (HTR2A) small molecule agonists, cell-based qHTS assay (AID 1963587); note: nearly all actives have a fitted effect of over 30% in size; note: potency is the fitted concentration of half-maximal effect
5-hydroxytryptamine receptor 2A (Homo sapiens), sequence (P28223 whole entry, looked up): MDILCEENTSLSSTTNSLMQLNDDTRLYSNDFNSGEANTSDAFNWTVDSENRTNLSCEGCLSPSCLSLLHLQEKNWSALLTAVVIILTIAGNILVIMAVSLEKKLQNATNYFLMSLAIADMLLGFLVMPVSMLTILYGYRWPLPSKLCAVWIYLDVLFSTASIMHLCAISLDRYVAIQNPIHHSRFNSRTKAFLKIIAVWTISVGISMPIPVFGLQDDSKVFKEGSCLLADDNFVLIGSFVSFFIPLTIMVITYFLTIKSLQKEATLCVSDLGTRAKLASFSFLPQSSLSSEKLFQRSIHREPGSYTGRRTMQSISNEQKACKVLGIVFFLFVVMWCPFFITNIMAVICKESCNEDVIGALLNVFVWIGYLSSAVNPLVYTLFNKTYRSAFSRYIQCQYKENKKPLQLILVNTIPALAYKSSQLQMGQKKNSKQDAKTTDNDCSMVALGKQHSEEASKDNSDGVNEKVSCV
Summary of the method: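 Kinetic calcium-flux fluorescence (2 min, 1 sec intervals) after compound addition in agonist mode. HTR2A-CHO cells were cultured 18 h, then dye-loaded 1 h at 37 C.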

[11] = molecular target: Muscarinic acetylcholine receptor M1 (Homo sapiens) (UniProt P11229); test: Cholinergic receptor muscarinic 1 (CHRM1) small molecule antagonists, cell-based qHTS assay (AID 1963588); note: nearly all actives have a fitted effect of over 40% in size
Muscarinic acetylcholine receptor M1 (Homo sapiens), sequence (P11229 whole entry, looked up): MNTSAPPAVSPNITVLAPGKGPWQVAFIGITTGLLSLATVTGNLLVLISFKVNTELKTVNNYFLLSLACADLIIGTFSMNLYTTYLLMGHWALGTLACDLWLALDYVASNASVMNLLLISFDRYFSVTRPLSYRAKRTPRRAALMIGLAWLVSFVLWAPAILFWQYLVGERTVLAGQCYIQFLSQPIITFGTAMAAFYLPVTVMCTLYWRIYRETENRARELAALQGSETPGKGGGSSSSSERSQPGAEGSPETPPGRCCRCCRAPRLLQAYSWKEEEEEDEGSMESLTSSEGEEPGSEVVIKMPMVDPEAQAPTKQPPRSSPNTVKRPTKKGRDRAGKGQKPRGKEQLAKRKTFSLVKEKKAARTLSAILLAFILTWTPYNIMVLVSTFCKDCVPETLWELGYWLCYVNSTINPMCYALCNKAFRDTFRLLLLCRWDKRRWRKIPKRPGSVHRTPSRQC
Summary of the method: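 Compounds were tested at 15 concentrations in three independent runs. Dye-loaded CHRM1-CHO cells were exposed 5 min at room temperature before stimulation by acetylcholine added at 50nM. Intracellular calcium was read kinetically on FDSS for 3 min.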

[12] = molecular target: Muscarinic acetylcholine receptor M1 (Homo sapiens) (UniProt P11229); test: Cholinergic receptor muscarinic 1 (CHRM1) small molecule agonists, cell-based qHTS assay (AID 1963589); note: nearly all actives have a fitted effect of over 35% in size
Summary of the method: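 Kinetic fluorescence (1 s intervals) of calcium-sensitive dye in human M1 CHO cells after compound addition; cells pre-incubated 18 h at 37 C/5% CO2 and dye-loaded 1 h.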

[13] = molecular target: Beta-2 adrenergic receptor (Homo sapiens) (UniProt P07550); test: Adrenergic beta2 receptor (ADRB2) small molecule antagonists, cell-based qHTS assay (AID 1963592); note: series mostly up to about 92 µM; nearly all actives have a fitted effect of over 50% in size
Beta-2 adrenergic receptor (Homo sapiens), sequence (P07550 whole entry, looked up): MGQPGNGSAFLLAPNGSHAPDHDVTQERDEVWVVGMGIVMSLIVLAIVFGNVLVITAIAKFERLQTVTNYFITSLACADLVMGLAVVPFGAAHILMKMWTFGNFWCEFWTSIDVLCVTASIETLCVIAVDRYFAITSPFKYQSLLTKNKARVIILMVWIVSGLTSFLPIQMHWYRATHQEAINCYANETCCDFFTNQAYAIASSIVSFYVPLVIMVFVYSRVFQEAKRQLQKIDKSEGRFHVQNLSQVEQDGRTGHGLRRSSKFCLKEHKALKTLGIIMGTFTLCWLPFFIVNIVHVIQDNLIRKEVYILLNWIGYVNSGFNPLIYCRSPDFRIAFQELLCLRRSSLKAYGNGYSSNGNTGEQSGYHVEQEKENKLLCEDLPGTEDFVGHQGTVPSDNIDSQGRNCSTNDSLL
Summary of the method: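 Assay format: CHO-ADRB2 cells, 18-20hr seeding at 37C/5% CO2, then compound plus 1nM isoproterenol agonist mix for 0.5hr RT. Homogeneous time-resolved fluorescence cAMP detection after 1hr, expressed as 665/615 nm ratio.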

[14] = molecular target: D(2) dopamine receptor (Homo sapiens) (UniProt P14416); test: Dopamine D2 receptor (DRD2) small molecule agonists, cell-based qHTS assay (AID 1963594); note: nearly all actives have a fitted effect of over 35% in size; note: potency is the fitted concentration of half-maximal effect
D(2) dopamine receptor (Homo sapiens), sequence (P14416 whole entry, looked up): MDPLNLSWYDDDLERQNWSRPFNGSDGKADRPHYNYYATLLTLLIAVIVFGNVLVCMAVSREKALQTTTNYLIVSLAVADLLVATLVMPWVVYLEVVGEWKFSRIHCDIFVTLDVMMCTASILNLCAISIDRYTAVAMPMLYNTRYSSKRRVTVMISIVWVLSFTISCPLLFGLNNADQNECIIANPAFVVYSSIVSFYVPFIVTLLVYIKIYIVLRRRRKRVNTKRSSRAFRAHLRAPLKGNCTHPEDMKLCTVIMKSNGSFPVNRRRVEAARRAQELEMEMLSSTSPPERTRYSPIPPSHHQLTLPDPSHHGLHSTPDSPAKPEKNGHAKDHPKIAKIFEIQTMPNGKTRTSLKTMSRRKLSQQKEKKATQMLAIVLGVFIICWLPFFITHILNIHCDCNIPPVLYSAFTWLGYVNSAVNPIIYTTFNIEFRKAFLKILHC
Summary of the method: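 cAMP accumulation in DRD2-HEK293 cells measured by HTRF after 1 h detection; compounds added 10 min before NKH477 (200nM […]) forskolin-analogue stimulation, 30 min at room temperature, with Ro20-1724 present at 0.1 mM final.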

[15] = molecular target: D(2) dopamine receptor (Homo sapiens) (UniProt P14416); test: Dopamine D2 receptor (DRD2) small molecule antagonists, cell-based qHTS assay (AID 1963595; active = well fitted inhibition curve with a large enough effect in the signal ratio in the repeat runs, with a control signal flat; the % refers to the signal ratio)
Summary of the method: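 Readout: HTRF cAMP, cAMP-d2 competing with cellular cAMP for anti-cAMP cryptate, read after 1 h. Cells: DRD2-HEK293. Conditions: 0.1 mM Ro20-1724, 12 nM quinpirole, 200 nM NKH477, 30 min RT.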

[16] = p53 small molecule agonists, cell-based qHTS assay: qHTS cell viability counter screen (AID 1963581); note: nearly all actives have a fitted effect of over 45% in size
Summary of the method: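 qHTS counter screen: 16 h compound exposure at 37 C of p53RE-bla HCT-116 cells (4,000 per well, seeded 5 h prior), cell viability by ATP luminescence.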

[17] = molecular target: 5-hydroxytryptamine receptor 2A (Homo sapiens) (UniProt P28223); test: 5-hydroxytryptamine receptor 2A (HTR2A) small molecule antagonists, cell-based qHTS assay (AID 1963586); note: nearly all actives have a fitted effect of over 45% in size
Summary of the method: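 CHO cells stably expressing human HTR2A were plated for 18 h at 37 C, then loaded with calcium dye for 1 h. Compounds were preincubated 5 min at room temperature before DOI (4 nM solution) was added. Kinetic fluorescence was read for 3 min.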

[18] = cAMP Responsive Elements (CRE) small molecule antagonists, cell-based qHTS assay (AID 1963591; active = well fitted inhibition curve with a large enough effect in the signal ratio in the repeat runs, not every such curve was filed as active; the % refers to the signal ratio; note: potency is the fitted concentration of half-maximal effect)
Summary of the method: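 Reporter line CRE-bla HEK 293T in dialyzed-FBS DMEM; cells preincubated 18 h, treated 3 h with compound plus NKH477 (0.25 uM final); LiveBLAzer FRET, 2 h RT.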

[19] = p53 small molecule agonists, cell-based qHTS assay with rat liver microsomes (AID 1963578)
Summary of the method: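 Agonist mode in p53RE-bla reporter cells, with compounds co-incubated 16 h at 37 C alongside 0.5 mg/mL rat liver microsomes and 0.5 mg/mL NADPH (final), followed by a 2 h LiveBLAzer detection step.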

[20] = cAMP Responsive Elements (CRE) small molecule agonists, cell-based qHTS assay (AID 1963590)
Summary of the method: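 Test agents in DMSO were incubated 3 h at 37 C/5% CO2 with CRE-bla HEK 293T cells seeded 18 h earlier; LiveBLAzer B/G FRET substrate was added and read after 2 h at room temperature.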

| Compound | Potency [1] | Potency [2] | Potency [3] | outcome [4] | outcome [5] | Potency [6] | Potency [7] | Potency [8] | Potency [9] | Potency [10] | Potency [11] | Potency [12] | Potency [13] | Potency [14] | Potency [15] | Potency [16] | Potency [17] | Potency [18] | Potency [19] | Potency [20] |
| --- | --- | --- | --- | --- | --- | --- | --- | --- | --- | --- | --- | --- | --- | --- | --- | --- | --- | --- | --- | --- |
| O=C(O)Cc1cn(-c2ccccc2)nc1-c1ccc(Cl)cc1 | inactive | inactive | inactive | inactive | inactive | inactive | inactive | inactive | inactive | inactive | inactive | inactive | inactive | inactive | inactive |  |  |  |  |  |
| O=S(=O)(Cl)c1c(Cl)cccc1Cl | inactive | inactive | inactive | inactive | inactive | inactive | inactive |  |  | inactive | inactive | inactive | inactive | inactive |  | inactive | inactive | inactive |  |  |
| CC1(C)S[C@@H]2[C@H](NC(=O)C(C(=O)O)c3ccccc3)C(=O)N2[C@H]1C(=O)O (stereo not given in full) | inactive | inactive | inactive | inactive | inactive |  | 177 nM (active) | inactive | inactive | inactive | inactive | inactive |  | inactive | inactive | inactive | inactive | inactive | inactive | inactive |
| CCOc1ccccc1N | inactive | inactive | inactive | inactive | inactive | inactive |  | inactive | inactive | inactive | inactive | inactive | inactive | inactive | inactive | inactive |  |  |  |  |
| Cc1cccc(C(=O)O)c1[N+](=O)[O-] | inactive | inactive | inactive | inactive | inactive |  | inactive | inactive | inactive | inactive | inactive | inactive | inactive | inactive | inactive | inactive | inactive | inactive | inactive | inactive |
| O=C1OC(O)C(C(Cl)Cl)=C1Cl (stereo not given) | 63 µM (active) | 25.1 µM (active) | inactive | inactive | inactive | inactive |  | inactive |  | inactive | inactive | inactive |  | inactive |  | inactive | inactive | 44.6 µM (active) |  |  |
| CC(C)(Sc1cc(C(C)(C)C)c(O)c(C(C)(C)C)c1)Sc1cc(C(C)(C)C)c(O)c(C(C)(C)C)c1 | inactive | inactive | inactive | inactive | inactive | inactive |  | inactive |  |  |  |  | inactive | inactive | inactive | inactive |  |  |  | inactive |
| C=CC(=O)OCCOCCOCC | inactive | inactive | inactive | inactive | inactive | inactive | inactive | inactive |  | inactive | inactive |  | inactive | inactive | inactive |  | inactive | inactive |  | inactive |
| CCCN(CCC)CCc1cccc2c1CC(=O)N2 | inactive | inactive | inactive | inactive | inactive | inactive | inactive |  | inactive | 16.9 µM (active) |  | inactive | inactive | 61.9 nM (active) | inactive | inactive | inactive | inactive |  | inactive |
| O=C1c2ccccc2C(=O)C1c1ccc2ccccc2n1 | inactive | 1.21 µM (active) | inactive | inactive | inactive | inactive | inactive |  | inactive | inactive | inactive | inactive | inactive | inactive | inactive | inactive | inactive | inactive |  | inactive |
| C=COC(=O)C(C)(CC)CCC(C)C (stereo not given) | inactive | inactive | inactive | inactive | inactive | inactive |  | inactive | inactive | inactive | inactive | inactive | inactive | inactive | inactive |  | inactive | inactive |  | inactive |
| CCCCCCC(CCCCCCCCCCC(=O)OCC(COC(C)=O)OC(C)=O)OC(C)=O (stereo not given) | inactive | inactive | inactive | inactive | inactive | inactive |  | inactive | inactive | inactive | inactive | inactive |  | inactive |  | inactive | inactive | inactive |  | inactive |
| CCCOC(=O)c1ccc(N)cc1 | inactive | inactive | inactive | inactive | inactive | inactive |  | inactive | inactive | inactive | inactive | inactive | inactive | inactive | inactive | inactive | inactive | inactive |  | inactive |
| CCCC(=O)OCOC(=O)C1=C(C)NC(C)=C(C(=O)OC)C1c1cccc(Cl)c1Cl (stereo not given) | inactive | inactive | inactive | inactive | inactive | inactive | inactive | inactive | inactive | inactive | inactive | inactive | inactive | inactive | inactive |  | inactive | inactive |  | inactive |
| C[N+](C)(C)CCOC(=O)CCC(=O)OCC[N+](C)(C)C | inactive | inactive | inactive | inactive | inactive | inactive |  | inactive | inactive |  |  |  | inactive | inactive | inactive | inactive |  | inactive |  | inactive |
| C=C(C)C1CCC(C)CC1O (stereo not given) | inactive | inactive | inactive | inactive | inactive | inactive | inactive | 1.62 µM (active) | inactive | inactive | inactive | inactive | inactive | inactive | inactive |  | inactive | inactive |  | inactive |
